Experimental findings from PubChem BioAssay (EPA / NIEHS) are described below.

Conditions in all cases: mRNA level, 48 h; actives raise or lower the signal
Read-out in experiment [1]: Alkaline Phosphatase, Placental (ALPP) gene, ALPP (gene 250)
Nature of the experiment: LTEA_HepaRG_ALPP: Life Technologies and Expression Analysis (LTEA) Assay for Alkaline Phosphatase, Placental (ALPP) gene using HepaRG (AID 2283468). Summed up: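 Using human liver HepaRG cells, chemicals are tested in duplicate over 48 h at half-log concentrations topping at 100 uM; phenobarbital 1 mM serves as induction control. ALPP mRNA change by qRT-PCR, bidirectional fit against vehicle.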

Read-out in experiment [2]: Bcl-2 (BAD) gene, BAD (gene 572)
Nature of the experiment: LTEA_HepaRG_BAD: Life Technologies and Expression Analysis (LTEA) Assay for Bcl-2 (BAD) gene using HepaRG (AID 2283469). Summed up: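 BAD transcript change, measured by qRT-PCR against three housekeeping genes and fitted in both directions relative to 0.5% DMSO, after 48 h chemical treatment of human HepaRG liver cells at concentrations up to 100 uM.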

Read-out in experiment [3]: Bcl-2 (BAX) gene, BAX (gene 581)
Nature of the experiment: LTEA_HepaRG_BAX: Life Technologies and Expression Analysis (LTEA) Assay for Bcl-2 (BAX) gene using HepaRG (AID 2283470). The procedure, abridged: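 Differentiated HepaRG cells exposed 48 h in serum-free induction medium, eight half-log concentrations from 100 uM, in duplicate, 0.5% DMSO vehicle. BAX mRNA by TaqMan qRT-PCR, normalised to ACTB, GAPDH and POLR2A.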

Read-out in experiment [4]: adenosine kinase (ADK) gene, ADK (gene 132)
In words: LTEA_HepaRG_ADK: Life Technologies and Expression Analysis (LTEA) Assay for adenosine kinase (ADK) gene using HepaRG (AID 2283471). The procedure, abridged:
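Read-out is ADK transcript level measured by qRT-PCR and normalised to three housekeeping genes. Cells are human HepaRG, dosed for 48 h at up to 100 uM in 0.5% DMSO. Gain or loss of signal is fitted against DMSO controls.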

Read-out in experiment [5]: Alpha-fetoprotein (AFP) gene, AFP (gene 174)
In words: LTEA_HepaRG_AFP: Life Technologies and Expression Analysis (LTEA) Assay for Alpha-fetoprotein (AFP) gene using HepaRG (AID 2283472). The procedure, abridged: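 Differentiated human HepaRG cells exposed 48 h in serum-free induction medium, 8-point half-log series from 100 uM in 0.5% DMSO, duplicate. AFP mRNA by qRT-PCR, normalized to ACTB, GAPDH, POLR2A; bidirectional fit vs DMSO.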

Read-out in another experiment: BCL2L11 (gene 10018)
Nature of the experiment: LTEA_HepaRG_BCL2L11: Life Technologies and Expression Analysis (LTEA) Assay for Bcl-2 (BCL2L11) gene using HepaRG (AID 2283473). The procedure, abridged:
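Human hepatic HepaRG cultures are treated 48 h with test chemicals (maximum 100 uM, 0.5% DMSO vehicle). Expression of BCL2L11 is measured by qRT-PCR against ACTB, GAPDH and POLR2A, with activity in either direction scored relative to vehicle.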

Read-out in experiment [6]: Apolipoprotein A-V (APOA5) gene, APOA5 (gene 116519)
Nature of the experiment: LTEA_HepaRG_APOA5: Life Technologies and Expression Analysis (LTEA) Assay for Apolipoprotein A-V (APOA5) gene using HepaRG (AID 2283474). Summed up:
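Concentration-response of APOA5 expression in HepaRG: eight half-log doses to 100 uM, 48 h, qRT-PCR normalized to ACTB/GAPDH/POLR2A, bidirectional fitting with 0.5% DMSO as baseline.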

Read-out in experiment [7]: Apoptosis regulator Bcl-2 (Homo sapiens) (UniProt P10415)
Nature of the experiment: LTEA_HepaRG_BCL2: Life Technologies and Expression Analysis (LTEA) Assay for Bcl-2 gene using HepaRG (AID 2283475). The procedure, abridged:
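Differentiated human HepaRG cells in serum-free induction medium exposed 48 h, in duplicate, to 8-point half-log series from 100 uM in 0.5% DMSO. BCL2 mRNA by qRT-PCR (TaqMan/Fluidigm), normalized to ACTB, GAPDH, POLR2A; bidirectional fit against DMSO.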

Read-out in experiment [8]: Bcl-2 (BID) gene, BID (gene 637)
Nature of the experiment: LTEA_HepaRG_BID: Life Technologies and Expression Analysis (LTEA) Assay for Bcl-2 (BID) gene using HepaRG (AID 2283476). Summed up:
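Gene expression by qRT-PCR in HepaRG cells after 48 h exposure, duplicate wells, eight half-log concentrations topping at 100 uM in 0.5% DMSO. Normalized to ACTB, GAPDH, POLR2A; bidirectional fitting relative to DMSO.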

Read-out in a further experiment: Caspase-3 (Homo sapiens) (UniProt P42574)
In words: LTEA_HepaRG_CASP3: Life Technologies and Expression Analysis (LTEA) Assay for cysteine-aspartic acid protease (CASP3) using HepaRG (AID 2283477). The procedure, abridged: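 Transcript-level assay: CASP3 mRNA in human HepaRG after 48 h treatment, eight half-log concentrations from 100 uM in 0.5% DMSO, quantified by qRT-PCR.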

Read-out in experiment [9]: Cytochrome P450 (CYP24A1), CYP24A1 (gene 1591)
In words: LTEA_HepaRG_CYP24A1: Life Technologies and Expression Analysis (LTEA) Assay for Cytochrome P450 (CYP24A1) using HepaRG (AID 2283478). The procedure, abridged:
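Gene expression of CYP24A1 by TaqMan qRT-PCR in HepaRG after 48 h treatment, highest concentration 100 uM; activity fitted in both directions relative to DMSO vehicle.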

Read-out in experiment [10]: Cytochrome P450 (CYP1A2), CYP1A2 (gene 1544)
Nature of the experiment: LTEA_HepaRG_CYP1A2: Life Technologies and Expression Analysis (LTEA) Assay for Cytochrome P450 (CYP1A2) using HepaRG (AID 2283479). The procedure, abridged: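 In duplicate wells, HepaRG cultures maintained in 0.5% DMSO were treated 48 h across an 8-point, half-log series topping at 100 uM; phenobarbital (1 mM) served as induction control. Expression was read by qRT-PCR.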

Read-out in experiment [11]: cysteine-aspartic acid protease (CASP8), CASP8 (gene 841)
Nature of the experiment: LTEA_HepaRG_CASP8: Life Technologies and Expression Analysis (LTEA) Assay for cysteine-aspartic acid protease (CASP8) using HepaRG (AID 2283480). The procedure, abridged:
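HepaRG, 48 h exposure, duplicate wells; 8 conc, half-log from 100 uM, 0.5% DMSO. Serum-free induction medium. CASP8 mRNA by TaqMan qRT-PCR, norm. ACTB/GAPDH/POLR2A; gain/loss fitted vs DMSO.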

Read-out in experiment [12]: Cytochrome P450 (CYP2B6), CYP2B6 (gene 1555)
Nature of the experiment: LTEA_HepaRG_CYP2B6: Life Technologies and Expression Analysis (LTEA) Assay for Cytochrome P450 (CYP2B6) using HepaRG (AID 2283481). Summed up: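 Human HepaRG, 48 h dosing, 0.5% DMSO vehicle, top dose 100 uM. CYP2B6 transcript by qRT-PCR, housekeeping-normalized, bidirectional curve fit.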

Read-out in experiment [13]: Cytochrome P450 2C19 (Homo sapiens) (UniProt P33261)
Nature of the experiment: LTEA_HepaRG_CYP2C19: Life Technologies and Expression Analysis (LTEA) Assay for CYP2C19 using HepaRG (AID 2283482). Summed up: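 Endpoint: CYP2C19 mRNA change, bidirectional fit vs 0.5% DMSO. Cells: HepaRG, 48 h exposure, eight-point series topping at 100 uM. Quantitation: qRT-PCR normalized to ACTB, GAPDH, POLR2A.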

Read-out in another experiment: CYP2C8 (gene 1558)
Nature of the experiment: LTEA_HepaRG_CYP2C8: Life Technologies and Expression Analysis (LTEA) Assay for CYP2C8 using HepaRG (AID 2283483). Summed up:
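CYP2C8 mRNA induction or loss, by qRT-PCR normalized to ACTB/GAPDH/POLR2A, is read in HepaRG cells after 48 h treatment. Concentrations run from 100 uM down in half-log dilutions, with 0.5% DMSO as vehicle and baseline.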

Read-out in the next experiment: CYP2C9 (gene 1559)
In words: LTEA_HepaRG_CYP2C9: Life Technologies and Expression Analysis (LTEA) Assay for CYP2C9 using HepaRG (AID 2283484). The procedure, abridged:
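Cells plated 48 h, switched to serum-free induction medium, then treated in duplicate for 48 h at eight concentrations (max 100 uM, 0.5% DMSO). RNA then analysed by qRT-PCR for CYP2C9; curves fitted in both directions relative to DMSO.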

Read-out in the next experiment: CYP2E1 (gene 1571)
Nature of the experiment: LTEA_HepaRG_CYP2E1: Life Technologies and Expression Analysis (LTEA) Assay for CYP2E1 using HepaRG (AID 2283485). Summed up:
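HepaRG cells, plated 48 h, then exposed 48 h in serum-free induction medium to eight half-log concentrations from 100 uM in 0.5% DMSO, duplicate. CYP2E1 mRNA by qRT-PCR, normalized to ACTB/GAPDH/POLR2A; bidirectional fit versus DMSO.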

Read-out in the next experiment: CYP4A11 (gene 1579)
In words: LTEA_HepaRG_CYP4A11: Life Technologies and Expression Analysis (LTEA) Assay for CYP4A11 using HepaRG (AID 2283486). The procedure, abridged: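 Human hepatic HepaRG cultures receive duplicate 48 h exposures across a concentration-response series topping at 100 uM. Expression changes in CYP4A11 are measured by qRT-PCR relative to DMSO controls.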

Read-out in experiment [14]: Cytochrome P450 3A4 (Homo sapiens) (UniProt P08684)
Nature of the experiment: LTEA_HepaRG_CYP3A4: Life Technologies and Expression Analysis (LTEA) Assay for CYP3A4 using HepaRG (AID 2283487). Summed up: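 HepaRG, 48 h exposure, 8-pt CRC from 100 uM (half-log), 0.5% DMSO, duplicates; serum-free induction medium. Readout: CYP3A4 mRNA, qRT-PCR, ACTB/GAPDH/POLR2A normalization. Bidirectional fit vs DMSO.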

Activity calls are given as the source filed them. Rule for the calls: active = hit-call score of the fitted dose curve at least 0.9, where 1 is the maximum; inactive = score below 0.9.

Apoptosis regulator Bcl-2 (Homo sapiens), sequence (P10415 whole entry, looked up): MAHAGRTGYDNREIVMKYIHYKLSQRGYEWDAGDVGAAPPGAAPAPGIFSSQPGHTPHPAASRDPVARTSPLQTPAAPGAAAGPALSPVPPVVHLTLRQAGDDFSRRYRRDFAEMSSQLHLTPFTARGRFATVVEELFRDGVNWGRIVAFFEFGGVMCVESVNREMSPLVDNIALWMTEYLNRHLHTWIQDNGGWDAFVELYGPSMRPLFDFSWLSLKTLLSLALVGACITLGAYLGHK
Cytochrome P450 2C19 (Homo sapiens), sequence (P33261 whole entry, looked up): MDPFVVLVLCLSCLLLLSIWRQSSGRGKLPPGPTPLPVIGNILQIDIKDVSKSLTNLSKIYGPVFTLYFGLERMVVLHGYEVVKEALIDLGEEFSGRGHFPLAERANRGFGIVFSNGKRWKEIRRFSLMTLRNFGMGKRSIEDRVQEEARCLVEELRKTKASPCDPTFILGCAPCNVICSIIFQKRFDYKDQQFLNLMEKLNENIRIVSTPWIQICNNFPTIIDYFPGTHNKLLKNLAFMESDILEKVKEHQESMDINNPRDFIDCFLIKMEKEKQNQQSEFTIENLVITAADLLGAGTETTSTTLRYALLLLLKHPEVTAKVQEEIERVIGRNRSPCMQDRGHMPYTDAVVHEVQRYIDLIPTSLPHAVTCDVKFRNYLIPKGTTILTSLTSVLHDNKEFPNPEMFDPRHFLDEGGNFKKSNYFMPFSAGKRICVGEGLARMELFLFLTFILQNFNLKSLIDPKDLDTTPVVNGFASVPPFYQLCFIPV
Caspase-3 (Homo sapiens), sequence (P42574 whole entry, looked up): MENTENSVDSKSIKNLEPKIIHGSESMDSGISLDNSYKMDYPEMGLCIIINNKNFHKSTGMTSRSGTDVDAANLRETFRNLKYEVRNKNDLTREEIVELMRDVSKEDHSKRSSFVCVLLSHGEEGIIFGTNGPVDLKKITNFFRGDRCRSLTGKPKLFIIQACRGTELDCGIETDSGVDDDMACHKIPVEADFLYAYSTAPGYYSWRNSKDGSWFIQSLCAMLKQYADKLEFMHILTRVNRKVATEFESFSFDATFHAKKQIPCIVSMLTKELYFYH
Cytochrome P450 3A4 (Homo sapiens), sequence (P08684 whole entry, looked up): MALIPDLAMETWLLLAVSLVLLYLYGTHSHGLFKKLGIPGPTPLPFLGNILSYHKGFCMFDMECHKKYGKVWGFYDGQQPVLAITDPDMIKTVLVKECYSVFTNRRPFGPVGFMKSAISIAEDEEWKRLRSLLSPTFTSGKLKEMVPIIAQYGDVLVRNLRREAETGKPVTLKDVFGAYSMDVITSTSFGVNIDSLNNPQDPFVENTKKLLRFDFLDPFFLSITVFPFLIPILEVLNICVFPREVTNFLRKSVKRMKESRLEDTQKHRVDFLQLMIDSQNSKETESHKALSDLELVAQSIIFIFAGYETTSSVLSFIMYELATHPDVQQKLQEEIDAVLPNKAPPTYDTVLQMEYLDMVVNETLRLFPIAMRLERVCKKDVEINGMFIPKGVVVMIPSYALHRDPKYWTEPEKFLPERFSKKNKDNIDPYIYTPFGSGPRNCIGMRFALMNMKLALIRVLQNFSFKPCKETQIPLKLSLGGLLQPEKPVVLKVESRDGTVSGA

As to `Nc1ccc(-c2ccc(N)cc2)cc1`, the outcome (in experiment [1]; in [2]; in experiment [3]; in [4]; in experiment [5]; in the experiment with BCL2L11 (gene 10018)) was inactive. The result (in experiment [6]; in experiment [7]; in experiment [8]; with Caspase-3 (Homo sapiens); in experiment [9]; in [10]) was inactive. For the same molecule, the call (in experiment [11]; in experiment [13]; with CYP2C8 (gene 1558); with CYP2C9 (gene 1559); in [14]) was inactive. The values for the AC50 (in experiment [12]; with CYP2E1 (gene 1571); in the experiment with CYP4A11 (gene 1579)) were 50 µM (active), 12.3 µM (active) and 33.1 µM (active), respectively.
Turning to `Cc1cc2c3c(c1)C(c1ccccc1)=N[C@@H](NC(=O)c1ccncc1)C(=O)N3CC2`, the AC50 – broadly, the concentration giving half of the maximal activity seen – in experiment [1] is 10.3 µM (active); in experiment [5], 50 µM (active); in [6], 62.5 µM (active); in [10], 23.1 µM (active); in [13] it was 3.58 µM (active); in the experiment with CYP2E1 (gene 1571) it was 17.9 µM (active). Also, the AC50 with CYP4A11 (gene 1579) was 40.4 µM (active); in experiment [14] it was 3.86 µM (active). Further, the molecule was called inactive (in experiment [2]; in experiment [3]; in experiment [4]; with BCL2L11 (gene 10018); in [7]; in experiment [8]). The molecule was called inactive (with Caspase-3 (Homo sapiens); in experiment [9]; in experiment [11]; in [12]; with CYP2C8 (gene 1558); in the experiment with CYP2C9 (gene 1559)).
Turning to `Clc1ccc(C(c2ccccc2Cl)C(Cl)(Cl)Cl)cc1` (stereo not given), the molecule was called inactive (in [1]; in [2]; in experiment [3]; in [4]; in the experiment with BCL2L11 (gene 10018); in experiment [7]). Also, the outcome (in [8]; with Caspase-3 (Homo sapiens); in experiment [9]; in [10]; in [11]; with CYP2C9 (gene 1559)) was inactive. Also, the AC50 in [5] was 36.3 µM (active); in [6], 10.7 µM (active); in experiment [12] it was 0.213 µM (active); in experiment [13], 1.76 µM (active); with CYP2C8 (gene 1558) it was 0.794 µM (active); in the experiment with CYP2E1 (gene 1571), 39.8 µM (active). In addition, the AC50 was 40.7 µM (active) in the experiment with CYP4A11 (gene 1579) and 2.46 µM (active) in experiment [14].
